{
  "source": "PubChem BioAssay (NCI)",
  "note": "Compounds without any hit were thinned out: in the full panel of roughly 83,000, 20% have a hit.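 Treatment: one concentration, 48 hours, 96-well format. Scoring: percent growth, with anything below 10 considered active.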 A number with no mark means an inactive call. The source made the active and inactive calls.",
  "data": [
    {"tested_on": "HL-60(TB) leukemia", "assay": "NCI-60 one-dose screen, 48 h (100 = growth as untreated, 0 = no growth, -100 = all killed)", "details": "10 µM unless noted", "values": [
      {"compound": "CCOC(=O)CSC(=S)SCC(=O)OCC", "growth": "103%"},
      {"compound": "Oc1[nH]c2ccccc2c1/C=c1/ccc2c(c1)N=C(c1cc(F)cc(F)c1)N=2", "growth": "54.2%"},
      {"compound": "Cc1cc(Nc2ccc(Cl)cc2)nc(NCCCNc2ccnc3cc(Cl)ccc23)n1", "growth": "-76.8% (active)"},
      {"compound": "COc1ccc(-c2cc(-c3ccc(N(C)C)cc3)nc(NC(=O)c3cccnc3)n2)cc1", "growth": "109%"},
      {"compound": "Cc1ccccc1OC(=O)c1cccc(Cl)c1", "growth": "60.4%"},
      {"compound": "CN(C)CCNC(=O)c1ccc(-c2nc3ccc4[nH]ncc4c3c3c2C2CCC3C2)cc1", "note": "(stereo not given)", "growth": "-20.6% (active)"},
      {"compound": "Clc1cc(Cl)c2nc(-c3ccc(-c4ccc(/C=N/NC5=NCCN5)cc4)s3)cn2c1", "growth": "98.4%"},
      {"compound": "COc1ccc(C2CC(=O)c3c(nc4ccc(Cl)cc4c3N)C2)cc1", "note": "(stereo not given)", "growth": "99.1%"},
      {"compound": "O=C1C=Cc2ccccc2/C1=C/c1[nH]c(=O)[nH]c1O", "growth": "43.3%"},
      {"compound": "COc1ccc([C@@H]2[C@@H](Oc3ccccc3)C(=O)N2c2cc(OC)c(OC)c(OC)c2)cc1F", "growth": "-53.9% (active)"},
      {"compound": "O=S(=O)(O)CCl", "growth": "94.7%"},
      {"compound": "CCNC(=O)N1CCc2c(Cl)c3c(c(OC)c2[C@@H]1[C@H]1OCc2c1ccc(OC)c2OC)OCCO3", "growth": "-2.42% (active)"},
      {"compound": "CC(C)(C)[Si](C)(C)OC1[C@@H](O[Si](C)(C)C(C)(C)C)[C@@H](CNC(=O)NC(=O)NC(=O)CCl)O[C@H]1n1cnc2c(NC(=O)Nc3ccccc3)ncnc21", "note": "(stereo not given in full)", "growth": "19.7%"},
      {"compound": "Cn1c2c(c3ccc(Cl)c(Cl)c31)C(C#N)C1(CCNCC1)NC2=O", "note": "(stereo not given)", "growth": "4.92% (active)"},
      {"compound": "CC1CCC(C)(C)c2ccccc21", "note": "(stereo not given)", "growth": "109%"},
      {"compound": "COCCn1cc(-c2csc(-c3cn(C)c4ccc(Br)cc34)n2)c2cccnc21", "growth": "51.3%"},
      {"compound": "CC1=C[C@H]2c3c(c(O)c(O)c4oc5c(C)cccc5c(=O)c34)[C@H](c3cc(O)c(O)c4oc5c(C)cccc5c(=O)c34)[C@H]2C(C)(C)C1", "growth": "-14.5% (active)"},
      {"compound": "COc1ccc(NC(=O)c2sc3c(=O)[nH]c(C(F)(F)F)nc3c2C)cc1", "growth": "106%"},
      {"compound": "Cn1c(COC(=O)NCCn2ccnc2)nc2c(N3CCOCC3)nc(-c3ccccc3)nc21", "growth": "-37.5% (active)"},
      {"compound": "COc1ccc(/C=N\\NC(=O)CN2CCN(c3cc4c(cc3F)c(=O)c(C(=O)N/N=C/c3ccc(OC)cc3)cn4C3CC3)CC2)cc1", "growth": "86.6%"},
      {"compound": "COc1ccc(C(=S)N2CCN(c3cccc(Cl)c3)CC2)cc1", "growth": "130%"},
      {"compound": "CN(C)c1ccc(/C=C\\c2ccnc3ccccc23)cc1", "growth": "26.1%"},
      {"compound": "COc1ccc(/C=N/NC(=O)c2ccc(-n3cc(-c4ccccc4)nn3)cc2)cc1OC", "growth": "94.2%"},
      {"compound": "CN1CCN(Cc2ccc(NC(=O)c3ccc(C(C)(C)C)c(C#Cc4cnc5cccnn45)c3)cc2C(F)(F)F)CC1", "growth": "-17.4% (active)"},
      {"compound": "COc1cc(C(=O)Nc2cc(O)c(CC=C(C)C)c(O)c2)cc2c1O[C@]1(C)CC[C@@H](O)C(C)(C)[C@H]1C2", "growth": "5.12% (active)"},
      {"compound": "C=C1CCC2C3(C)COC(c4c(OC)cccc4OC)OC3CCC2(C)C1C/C=C1/C(=O)OCC1O", "note": "(stereo not given)", "growth": "29.4%"},
      {"compound": "Cc1ncc(C(=O)Nc2ccc(CN3CCN(C)CC3)c(C(F)(F)F)c2)cc1C#Cc1cnc(N)c2ncccc12", "growth": "6.76% (active)"},
      {"compound": "O=C(Cc1ccc(/C=C/C(=O)c2ncc[nH]2)cc1)Nc1ccc(S(F)(F)(F)(F)F)cc1", "growth": "42.1%"},
      {"compound": "Cc1ccc(-c2nnc(SCc3nc(N)nc(Nc4ccccc4F)n3)n2-c2ccccc2)cc1", "growth": "-21.3% (active)"},
      {"compound": "Nc1nc2c(c(-c3nc(N)nc4c3CCc3ccccc3-4)n1)CCc1ccccc1-2", "growth": "105%"},
      {"compound": "CC1=NN(c2cccc(S(N)(=O)=O)c2)C(=O)C1", "growth": "124%"},
      {"compound": "COc1cc(-c2csc(NC(=O)c3ccc(N4CCOCC4)c(C(F)(F)F)c3)n2)cc(OC)c1OC", "growth": "15.6%"},
      {"compound": "N#Cc1c(N)nc(NCCO)nc1-c1ccc(F)cc1", "growth": "93.6%"},
      {"compound": "CCCCCCCCCCCCCCCCOC(=O)c1c(C)[nH]c(/C=C2\\N=C(c3ccc[nH]3)C=C2OC)c1C", "growth": "62.2%"},
      {"compound": "C(#Cc1ccccc1C#Cc1ccccn1)c1ccc(OCCCCCCOc2ccc(C#Cc3ccccc3C#Cc3ccccn3)cc2)cc1", "growth": "14.3%"},
      {"compound": "CCOc1cccnc1/C=N/NC(N)=S", "growth": "-17% (active)"},
      {"compound": "CC(C)(C)C(CCc1ccc(Cl)cc1)N1CCN(C2CCCCC2)CC1", "note": "(stereo not given)", "growth": "48.2%"},
      {"compound": "CCCCCCCCCCC(C[N+](C)(C)C/C=C/c1ccccc1)C(O)c1ccccc1", "note": "(stereo not given)", "growth": "-48.9% (active)"},
      {"compound": "Cc1ccncc1C(N)=O", "growth": "-80.7% (active)"},
      {"compound": "O=C1NCCN1/N=C/c1c(Cl)n(Cc2ccc(Cl)cc2)c2ccccc12", "growth": "74.4%"}
    ]}
  ]
}
